High-throughput results: PubChem, several laboratories
An excerpt weighted towards active compounds, which were near 0.7% of everything screened.
FadD28 binding = M. tuberculosis FadD28 bisubstrate binding inhibition; FadD28 bisubstrate probe binding, fluorescence polarization; inhibition, % at 12.5 µM; actives 0.22% (n = 360,000); AID 588549; in the data active means inhibition above about 8.5%, passing the limit was not always enough
Mtb BioA inh = inhibitors of Mycobacterium tuberculosis BioA enzyme; actives 0.096% (n = 360,000); purified M. tuberculosis BioA enzyme, plate reader; inhibition, % at 9.99 µM; AID 602481; in the data active means inhibition above about 40%
SARS 3CLpro inh-1 = SARS-CoV 3CLpro protease inhibition. P0C6X7. recombinant SARS-CoV 3CLpro, quenched FRET peptide cleavage. inhibition, % at 6 µM. actives 0.14% (n = 290,000); in the data active means inhibition above about 12%
VHR inh abs = blocks human VHR1 dual specificity phosphatase. P51452. recombinant VHR phosphatase, pNPP absorbance. inhibition, % at 13.3 µM. actives 0.52% (n = 290,000). AID 1654; in the data active means inhibition above about 50%
Target sequence (P51452 whole entry, looked up): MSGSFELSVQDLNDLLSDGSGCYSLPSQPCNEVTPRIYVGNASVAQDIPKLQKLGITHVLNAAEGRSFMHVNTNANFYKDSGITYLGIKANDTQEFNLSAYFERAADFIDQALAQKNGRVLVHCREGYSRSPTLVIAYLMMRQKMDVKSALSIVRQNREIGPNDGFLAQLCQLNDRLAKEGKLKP
Mtb hypoxia rep = reduces hypoxia-regulated biosensor signal in M. tuberculosis; actives 0.1% (n = 300,000); AID 1159583; fluorescence inhibition, % (test concentration not listed); M. tuberculosis hypoxia-regulated fluorescent reporter, fluorescence; in the data active means fluorescence inhibition mostly above about 23%, no sharp cut-off; inactive means mostly below about 17%
SARS 3CLpro inh-2 = confirmation of SARS coronavirus 3C-like protease inhibitors; inhibition, % at 6 µM; QFRET protease activity assay, 3CLpro; shares compounds with SARS 3CLpro inh-1; actives 36% (n = 380); in the data active means inhibition above about 13%
Numbers stand for hits; . = inactive; / = no result shown.

SMILES	FadD28 binding	Mtb BioA inh	SARS 3CLpro inh-1	VHR inh abs	Mtb hypoxia rep	SARS 3CLpro inh-2
O=C(c1ccc(Br)o1)N1CCN(C23CC4CC(CC(C4)C2)C3)CC1	.	.	.	56	.	/
CC(C=NN1CCN(Cc2ccc(C)cc2)CC1)=Cc1ccccc1	/	/	/	/	.	/
NC(=O)C1CCCNc2c(I)cc([N+](=O)[O-])cc2C(=O)NC(CO)C(=O)NCC(=O)N1 (centres undefined)	/	/	/	/	.	/
O=C(CCS(=O)(=O)c1ccccc1)N1CCN(c2ccc(F)cc2)CC1	.	.	13	.	.	.
O=C(NCCCN1CCCCC1)c1ccc(CS(=O)c2ccc(Cl)cc2)o1 (centres undefined)	.	.	.	.	.	/
COc1ccccc1OCc1cc(C(=O)N(C)CCC2CCCCO2)no1 (centres undefined)	.	.	.	.	.	/
CCOc1cc(C=NNC(=O)c2ccncc2)cc(Cl)c1OS(C)(=O)=O	/	/	/	/	.	/
CCOC(=O)C1(CC(C)=NNC(N)=O)CC(C)(C)OC1=O (centres undefined)	/	/	/	/	.	/
CCOC(=O)Cc1csc(NC(=S)NC(=O)c2ccc(F)cc2)n1	.	/	.	.	/	/
CC1=CC(=O)OC2CC3OC4CC(C)C5OC6CC7O[C@]8(C)CC=CC9OC%10CC%11OC(CC(C)C%12OCCO%12)CC(O)[C@]%11(C)OC%10CC9OC8C[C@]7(C)O[C@]6(C)CCC5OC4C[C@]3(C)OC12 (some centres undefined)	/	/	/	/	.	/
CC(C)(C)c1ccc(NC(=O)CSc2n[nH]c(=O)n2-c2cccnc2)cc1	.	.	12	.	.	.
O=C(CSc1nnc(SCc2ccc(Cl)cc2)s1)NN=Cc1ccccc1Cl	/	/	/	/	.	/
CN(Cc1ccc(F)cc1)S(=O)(=O)c1nnc(NC(=O)c2ccccc2Br)s1	.	.	13	.	.	.
Cc1cc(NC(=O)COC(=O)C(Nc2ccc(C(F)(F)F)cc2Cl)C(C)C)no1 (centres undefined)	.	.	14	.	.	13
COc1ccc(NC(=O)N2CCN(S(=O)(=O)c3ccc(F)cc3)CC2)c(OC)c1	.	.	.	.	.	/
Cc1cccc(/C=C\c2nc3ccccc3c(=O)[nH]2)c1	.	.	.	.	.	/
NC(N)=NN=Cc1ccc(OCc2ccccc2Cl)cc1	/	/	/	/	.	/
CC(OC(=O)c1[nH]cnc1C(=O)N1CCN(C(=O)OC(C)(C)C)CC1)c1ccccc1 (centres undefined)	/	/	/	/	.	/
Cc1cc(O)c(CN(C)C)c2c1C(=O)/C(=C/c1ccco1)O2	.	/	.	.	.	/
CCC(C)(C)NC(=O)C(c1cccn1C)N(C(=O)Cn1nnc2ccccc21)c1ccc(NC(C)=O)cc1 (centres undefined)	.	/	46	.	.	50
CN1C(=CC=C(C#N)C(=O)Nc2ccc(Cl)cc2)C(C)(C)c2ccccc21	/	/	/	/	.	/
COc1cc(OC)c(-c2c3cc(O)c(=O)cc-3oc3cc(O)c(O)cc23)cc1OC	39.0	/	.	.	/	/
Cc1ccc(C(=O)N/C(=C\c2ccc(-c3cccc([N+](=O)[O-])c3)o2)C(=O)NCCCN(C)C)cc1	.	.	.	53.9	.	/
O=C(Cc1ccccc1[N+](=O)[O-])NNC(=O)Nc1ccc2c(c1)OCO2	.	.	.	50.2	.	/
Cc1cc(-c2nn(-c3ccccc3F)cc2CN2CCCC(CO)C2)c(C)s1 (centres undefined)	.	.	.	.	.	/
SMILES	FadD28 binding	Mtb BioA inh	SARS 3CLpro inh-1	VHR inh abs	Mtb hypoxia rep	SARS 3CLpro inh-2
Clc1ccccc1Nc1nc(-c2cccnc2)cs1	.	.	13.9	.	.	.
CC(CC(=O)Nc1ccc([N+](=O)[O-])cc1)=NNC(=O)c1ccccc1[N+](=O)[O-]	/	/	/	/	.	/
COc1ccc(C=Nn2c(COc3ccccc3)n[nH]c2=S)cc1OC	/	/	/	/	.	/
COc1ccc(-n2cccc2C=C2C(=N)N3N=C(C(C)C)SC3=NC2=O)cc1	/	/	/	/	.	/
COc1ccccc1C(=O)Nc1nc2ccccc2s1	.	.	13	.	/	.
CC(C)S(=O)(=O)c1nsc2nc(=O)c(/C=C3\C=Nc4ccccc43)c(N)n12	30.0	.	.	.	.	/
Cc1cccc(CN2CCN(C(=O)CCl)CC2)c1	.	.	16	.	.	47
CCCN1CCOC2c3cc(O)ccc3OCC21 (centres undefined)	/	/	/	/	.	/
CS(=O)(=O)N1CCc2cc(C(=O)N3CCN(c4cccc(Cl)c4)CC3)ccc21	.	.	.	.	.	/
CCOc1ccc(C(=O)Nc2cccc3nsnc23)cc1[N+](=O)[O-]	.	/	.	56.4	.	/
CC(=O)Nc1ccc(NC(=O)C/C(C)=N/NC(=O)COc2cc(C)c(Br)cc2Br)cc1	.	.	15.9	.	/	.
O=C(C=Cc1ccco1)Nc1ccc(Oc2ccc(Cl)cc2)cc1	/	/	/	/	.	/
O=C(CN1C(=O)S/C(=C\c2cc(Cl)c(O)c(Cl)c2)C1=O)Nc1ccccc1	76	.	.	.	.	/
Cc1cccc(N2CCN(C(=O)c3cc(=O)[nH]c4ccccc34)CC2)c1C	.	/	41.3	.	.	55.1
COc1ccc(CCNc2nc(C)c(C(C)=O)s2)cc1OC	.	81	.	.	.	/
Cc1ccc(C(=O)c2c3ccc(C(F)(F)F)cc3[n+]([O-])n2CCC(N)=O)cc1	.	.	27	.	.	21
COc1ccc(S(=O)(=O)N2CCN(C(=O)Nc3ccccc3OC)CC2)cc1	.	.	13.3	.	.	.
CSc1ccc(C(=O)C2CCCN(Cc3cccn3-c3cccnc3)C2)cc1 (centres undefined)	.	.	.	.	.	/
Cc1noc(C)c1S(=O)(=O)Nc1ccc(C(=O)Nc2ccc(OC(F)(F)F)cc2)cc1	.	.	13	.	.	.
COc1ccc(NC(=O)C2CCCN2S(=O)(=O)c2cccc3nsnc23)c(OC)c1 (centres undefined)	.	.	.	60	.	/
CC1=C(C(=O)Nc2ccc(CC(=O)NCc3ccccc3C)cc2)SCCO1	.	.	.	.	.	/
